# “And” between values parts separate entries of the source, which are not always exact repeats. Equal values may be shown once. Results filed as inconclusive are left out. Some structures have more than one record in an assay (separate samples or runs), and their calls can disagree. The source made the active and inactive calls. Rule for the calls, unless noted: active = hit-call score of the fitted dose curve at least 0.9, where 1 is the maximum; inactive = score below 0.9.
# Test system: not listed separately
# Assay: CCTE_Shafer_MEA_dev_per_network_spike_spike_percent: CCTE's Neural Network Formation Assay for Percent of Spikes in a Network Spike, Shafer Lab (AID 2284054)
# In short: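 Rat primary cortical cultures, 1.5 x 10^5 cells/well on MEA. Continuous compound exposure d0–12, medium/compound renewed DIV 5, 9. Network-spike spike % (0.05 s peak window), AUC over 4 recordings, DMSO baseline.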
SMILES,outcome,AC50
S=C([S-])NCCNC(=S)[S-].[Mn+2],inactive,–
CCCCC(CC)CN1C(=O)C2C3C=CC(C3)C2C1=O (stereo unspecified),inactive,–
COCCO,inactive,–
CCCN(CCC)C(=O)SCC,inactive,–
OB(O)O,inactive,–
CC1(C)C(C=C(Cl)Cl)C1C(=O)OCc1cccc(Oc2ccccc2)c1 (stereo unspecified),–,22.2 µM (active) and 5.34 µM (active)
Cc1nn(C)c(Oc2ccccc2)c1C=NOCc1ccc(C(=O)OC(C)(C)C)cc1,–,2.38 nM (active)
S=C(S)NCCNC(=S)S.[Mn+2].[S-]C([S-])=NCCN=C([S-])[S-].[Zn+2],inactive,–
O=C(O)c1ccccc1,inactive,–
CSC(=O)c1cccc2nnsc12,inactive,–
Oc1ccc(C(c2ccc(O)cc2)C(Cl)(Cl)Cl)cc1,inactive,–
C#CCOC(=O)[C@@H](C)Oc1ccc(Oc2ncc(Cl)cc2F)cc1,inactive,–
CC(C)(c1ccc(O)cc1)c1ccc(O)cc1,inactive,6650 nM (active)
CCCCOCCOCCOCc1cc2c(cc1CCC)OCO2,inactive,–
CCN(CC)C(=O)c1cccc(C)c1,inactive,–

# Test system: DIO3 (gene 1735)
# Assay: CCTE_GLTED_hDIO3: CCTE's human Deiodinase 3 (DIO3) Inhibition Assay, Great Lakes Toxicology and Ecology Division (GLTED) Lab (AID 2284055; active = hit-call score of the fitted dose curve at least 0.9, where 1 is the maximum;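 note: potency is for inhibition seen as loss of released iodide signal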)
# In short: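 Enzyme activity is tracked as iodide release from substrate by recombinant human DIO3 over 3 h with chemical present. A second Sandell-Kolthoff step converts iodide to an absorbance signal, fitted relative to DMSO.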
row,SMILES,AC50
1,CCCN(CCC)c1c([N+](=O)[O-])cc(C(F)(F)F)c(N)c1[N+](=O)[O-],21.4 µM (active)
2,CC(=O)S[C@@H]1CC2=CC(=O)CC[C@]2(C)[C@H]2CC[C@@]3(C)[C@@H](CC[C@@]34CCC(=O)O4)[C@H]12,100 µM (active)
3,CCCCCOC(=O)COc1cc(N2C(=O)C3=C(CCCC3)C2=O)c(F)cc1Cl,100 µM (active)
4,S=C(S)NCCNC(=S)S.[Mn+2].[S-]C([S-])=NCCN=C([S-])[S-].[Zn+2],43.6 µM (active)
5,CCOC(=O)C(C)Oc1ccc(Oc2nc3ccc(Cl)cc3o2)cc1 (stereo unspecified),15.3 µM (active)
6,Oc1ccc(C(c2ccc(O)cc2)C(Cl)(Cl)Cl)cc1,143 µM (active)
7,CC(C)CCCCCCc1ccc(O)cc1,18.8 µM (active)

# Test system: not listed separately
# Assay: CCTE_Shafer_MEA_acute_AB: CCTE's Alamar Blue Assay for Cytotoxicity in the Neural Acute Assay, Shafer Lab (AID 2284069; active = hit-call score of the fitted dose curve at least 0.9, where 1 is the maximum;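 note: active compounds lower the viability signal compared with DMSO wells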)
# In short: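 Resazurin reduction (CellTiter Blue, 1:6 in fresh medium) read at ex 544/em 590 nm marks viability loss relative to DMSO. Cells: primary rat cortical neuron networks on microelectrode arrays, treated after baseline recording at 13 or 15 days in vitro.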
row,SMILES,outcome
1,O=C(c1ccccc1)C1CCCCC1,inactive
2,CCCCC(CC)CN1C(=O)C2C3C=CC(C3)C2C1=O (stereo unspecified),inactive
3,O=C(c1ccc(O)cc1O)c1ccc(O)cc1O,inactive
4,OB(O)O,inactive
5,O=C(Nc1ccc([N+](=O)[O-])cc1Cl)c1cc(Cl)ccc1O,inactive
6,Cc1nn(C)c(Oc2ccccc2)c1C=NOCc1ccc(C(=O)OC(C)(C)C)cc1,inactive
7,CC(C)(C)[C@@H](O)[C@@H](Cc1ccc(Cl)cc1)n1cncn1,inactive
8,O=C(O)c1ccccc1,inactive
9,C=CCOC(Cn1ccnc1)c1ccc(Cl)cc1Cl (stereo unspecified),inactive
10,COC(=O)c1ccccc1C(=O)O,inactive
11,C#CCOC(=O)[C@@H](C)Oc1ccc(Oc2ncc(Cl)cc2F)cc1,inactive
12,CCNc1nc(N)nc(Cl)n1,inactive
13,N#CSCSc1nc2ccccc2s1,inactive
14,CC(C)CCCCCCc1ccc(O)cc1,inactive
15,CC(C)(c1ccc(O)cc1)c1ccc(O)cc1,inactive

# Test system: not listed separately
# Assay: CCTE_Shafer_MEA_acute_LDH: CCTE's Lactate Dehydrogenase Assay for Cytotoxicity in the Neural Acute Assay, Shafer Lab (AID 2284086; active = hit-call score of the fitted dose curve at least 0.9, where 1 is the maximum;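 note: active means LDH release rises above DMSO vehicle level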)
# In short: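 Released lactate dehydrogenase, read at 490 nm, indicated cytotoxicity after acute 40-min compound treatment of rat cortical neuron networks grown on 48-well MEA plates.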
row,SMILES,outcome
1,O=C(c1ccccc1)C1CCCCC1,inactive
2,CCCCC(CC)CN1C(=O)C2C3C=CC(C3)C2C1=O (stereo unspecified),inactive
3,CCCN(CCC)c1c([N+](=O)[O-])cc(C(F)(F)F)c(N)c1[N+](=O)[O-],inactive
4,O=C(c1ccc(O)cc1O)c1ccc(O)cc1O,inactive
5,OB(O)O,inactive
6,O=C(Nc1ccc([N+](=O)[O-])cc1Cl)c1cc(Cl)ccc1O,inactive
7,CC1(C)C(C=C(Cl)Cl)C1C(=O)OCc1cccc(Oc2ccccc2)c1 (stereo unspecified),inactive
8,Cc1nn(C)c(Oc2ccccc2)c1C=NOCc1ccc(C(=O)OC(C)(C)C)cc1,inactive
9,CC(C)(C)[C@@H](O)[C@@H](Cc1ccc(Cl)cc1)n1cncn1,inactive
10,O=C(O)c1ccccc1,inactive
11,CSC(=O)c1cccc2nnsc12,inactive
12,Oc1ccc(C(c2ccc(O)cc2)C(Cl)(Cl)Cl)cc1,inactive
13,C=CCOC(Cn1ccnc1)c1ccc(Cl)cc1Cl (stereo unspecified),inactive
14,CCNc1nc(N)nc(Cl)n1,inactive
15,N#CSCSc1nc2ccccc2s1,inactive
16,CC(C)CCCCCCc1ccc(O)cc1,inactive
17,CC(C)(c1ccc(O)cc1)c1ccc(O)cc1,inactive

# Test system: not listed separately
# Assay: CCTE_Shafer_MEA_dev_mutual_information_norm: CCTE's Neural Network Formation Assay for Mutual Information Normalization, Shafer Lab (AID 2284091);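 for AC50: mutual information between electrodes summarised as area under curve across four recording days; potency is for a decrease in mutual information relative to DMSO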
# In short: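 Developing rat cortical networks on 16-electrode MEA wells are treated throughout formation (DIV 0–12). Shared electrode information is recorded four times, converted to area-under-curve, and fitted for decreases against DMSO vehicle.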
SMILES,outcome,AC50
S=C([S-])NCCNC(=S)[S-].[Mn+2],inactive,–
CCCCC(CC)CN1C(=O)C2C3C=CC(C3)C2C1=O (stereo unspecified),inactive,–
COCCO,inactive,–
CCCN(CCC)C(=O)SCC,inactive,–
OB(O)O,inactive,–
CC1(C)C(C=C(Cl)Cl)C1C(=O)OCc1cccc(Oc2ccccc2)c1 (stereo unspecified),–,15 µM (active) and 5.01 µM (active)
Cc1nn(C)c(Oc2ccccc2)c1C=NOCc1ccc(C(=O)OC(C)(C)C)cc1,–,1.28 nM (active)
S=C(S)NCCNC(=S)S.[Mn+2].[S-]C([S-])=NCCN=C([S-])[S-].[Zn+2],inactive,–
O=C(O)c1ccccc1,inactive,–
CSC(=O)c1cccc2nnsc12,inactive,–
Oc1ccc(C(c2ccc(O)cc2)C(Cl)(Cl)Cl)cc1,inactive,–
C#CCOC(=O)[C@@H](C)Oc1ccc(Oc2ncc(Cl)cc2F)cc1,inactive,–
CC(C)(c1ccc(O)cc1)c1ccc(O)cc1,inactive,1950 nM (active)
CCCCOCCOCCOCc1cc2c(cc1CCC)OCO2,inactive,–
CCN(CC)C(=O)c1cccc(C)c1,inactive,–

# — PubChem BioAssay (EPA / NIEHS)
